LYPLA2 inh – counter-screen for PME1 inhibitors: inhibitors of human LYPLA2; 320,000 compounds, 0.38% hits; O95372; inhibition, % at 5.9 µM; recombinant LYPLA2, FP-Rh probe fluorescence polarization;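 active = inhibition above the screen-wide mean plus 3 SD, limit set per campaign, cut at about 26% in these data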
Fam108B counter – counter-screen for RBBP9 inhibitors: inhibitors of mouse Fam108B. recombinant Fam108B, FP-Rh probe fluorescence polarization. inhibition, % at 9.51 µM. 300,000 compounds, 0.33% hits. AID 1947;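 active = inhibition above the screen mean inhibition plus 3 SD, computed separately per campaign, cut at about 18% in these data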;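 also: inhibitors lower polarization as less probe binds the enzyme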
PREPL inh – inhibits the human prolyl oligopeptidase-like enzyme; inhibition, % at 5.96 µM; AID 2751; 320,000 compounds, 0.68% hits; recombinant PREPL, fluorescence polarization activity-based probe; in the data active = inhibition above about 43%
GSTO1 counter – blocks human GSTO1 in RBBP9 counter-screen; P78417; recombinant GSTO1, activity-based probe fluorescence polarization; inhibition, % at 5.96 µM; 300,000 compounds, 1.1% hits; AID 1974;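 active = inhibition above the campaign mean inhibition plus 3 SD, cut at about 35% in these data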
LYPLA1 counter – LYPLA1 (human) inhibition in PME1 counter-screen | O75608 | recombinant LYPLA1, FP-Rh probe fluorescence polarization | inhibition, % at 5.9 µM | 320,000 compounds, 0.16% hits | AID 2174;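 active = inhibition above the mean of all tested compounds plus 3 SD, set per campaign, cut at about 14% in these data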;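 also: inhibitors block serine hydrolase probe labeling of LYPLA1 so polarization falls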
PME-1 primary – blocks human protein phosphatase methylesterase 1. Q9Y570. recombinant PME-1, FP-Rh probe fluorescence polarization. inhibition, % at 5.9 µM. 320,000 compounds, 0.53% hits. AID 2130;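 active = inhibition above the campaign mean of all compounds plus 3 SD, cut at about 26% in these data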;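 also: competitive labeling of PME-1 active site by serine hydrolase directed probe; inhibitors block probe labeling so polarization falls and inhibition rises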
Fam108b confirm – Fam108b (mouse) hydrolase inhibition, confirmation assay; shares compounds with Fam108B counter; recombinant Fam108b, FP-Rh probe fluorescence polarization; 930 compounds, 44% hits; AID 1978; inhibition, % at 9.51 µM;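 active = inhibition above a limit from the primary screen, the mean over all compounds plus 3 SD, cut at about 19% in these data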;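 also: inhibitors free the probe so polarization falls as inhibition rises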
Fam108b inh – mouse ABHD17B inhibition | shares compounds with Fam108B counter | recombinant Fam108b, gel-based ABPP, fluorophosphonate probe | inhibition, % at 20 µM | 260 compounds, 44% hits | AID 588649; in the data active = inhibition above about 40%
A number is an active result; - = inactive; . = no result shown. This is a sample that favours compounds with a hit; in the whole collection about 1.9% have one here.

SMILES | LYPLA2 inh | Fam108B counter | PREPL inh | GSTO1 counter | LYPLA1 counter | PME-1 primary | Fam108b confirm | others
O=C(NCc1ccco1)c1sc(=S)n2c1[nH]c(=O)c1ccccc12 | - | 38 | - | - | - | - | 34 | Fam108b inh=-
COc1ccc(OC)c(-c2cc(C3CCN(C(=O)OC(C)(C)C)CC3)[nH]n2)c1 | - | - | - | - | - | - | .
O=c1cc(-c2ccc(O)c(-c3c(O)cc(O)c4c(=O)cc(-c5ccc(O)cc5)oc34)c2)oc2cc(O)cc(O)c12 | - | 44 | - | - | - | - | 41 | Fam108b inh=75
CCOC(=O)c1c(C)[nH]c(C2=NNC(=Nc3cccc(Cl)c3)SC2)c1C | - | 22 | - | - | - | 34 | -
O=C(O)c1ccc(-n2cccc2/C=C2/NC(=O)N(c3ccccc3)C2=O)cc1 | - | 20 | - | - | - | - | -
Cc1ccn2cc(-c3cccc(NC(=O)C(C)C)c3)nc2c1 | - | - | - | - | - | - | .
Cc1ccc(NC(=O)CCn2c(=O)[nH]c3ccsc3c2=O)cc1C | - | - | - | - | - | - | .
O=C(O)CSc1nnc(-c2cccc(S(=O)(=O)N3CCOCC3)c2)n1-c1cccc(Cl)c1 | - | - | - | - | - | - | .
CCc1ccc(NS(=O)(=O)c2ccc(OC)c(C)c2)cc1 | - | - | - | - | - | - | .
COc1ccc(-c2nc(CCl)cs2)cc1OC | - | - | - | - | - | - | .
COc1ccccc1C(=O)N/C(=C\c1cn(C)c2ccccc12)C(=O)N1CCCC1 | - | - | - | - | - | - | .
O=C/C=C/c1c(-c2ccccc2)cc2oc3ccccc3cc1-2 | - | 27 | - | - | - | - | -
CCOc1ccccc1N1CCN(C(=O)c2cc[n+]([O-])cc2)CC1 | - | - | - | - | - | - | .
Cc1ccc(NC(=O)COc2cccc(-n3cnnn3)c2)cc1S(=O)(=O)N1CCOCC1 | - | . | - | . | - | - | .
Cc1c(Cl)cccc1NS(=O)(=O)c1ccc2c(c1)C1C=CCC1C(c1ccc(C(=O)O)cc1)N2 (stereo not given) | - | 34 | - | - | - | - | 33 | Fam108b inh=-
CCCCOc1ccc(OC(=O)c2cccnc2)cc1 | - | - | - | - | - | - | .
O=C(O)c1ccc(/C=N/Nc2ccc(S(=O)(=O)N3CCCC3)cc2[N+](=O)[O-])cc1 | - | - | - | - | - | - | .
CC(=O)N1CC2([N+](=O)[O-])CN(C(C)=O)CC([N+](=O)[O-])(C1)C2(C)C | - | - | - | - | - | - | .
O=C(O)COc1ccccc1C=NNc1ccc([N+](=O)[O-])cc1S(=O)(=O)Nc1ccc(Cl)cc1 | . | . | - | . | . | . | .
O=C(O)C1=CC(=C(c2ccc(O)c(C(=O)O)c2)c2ccc(O)c(C(=O)O)c2)C=CC1=O | - | 53 | 80 | - | - | - | 32
Nc1ccc(C#Cc2ccc3sc4ccccc4c(=O)c3c2)cc1 | - | 22 | - | - | - | - | -
N=C1/C(=C/c2ccc(-c3cccc(C(=O)O)c3)o2)C(=O)N=C2SC=C(c3ccccc3)N12 | - | 37 | - | - | - | - | 18
O=C(NN1C(=O)/C(=C\c2ccc(O)c([N+](=O)[O-])c2)SC1=S)c1ccccc1Cl | - | 25 | - | - | - | - | 20
COCCn1c(=O)[nH]c2cc(C(=O)N3CCN(c4ccccc4)CC3)ccc2c1=O | - | - | - | - | - | - | .
CCOCCCNS(=O)(=O)c1ccccc1 | - | - | - | - | - | - | .
SMILES | LYPLA2 inh | Fam108B counter | PREPL inh | GSTO1 counter | LYPLA1 counter | PME-1 primary | Fam108b confirm | others
CCCC1Nc2ccc(C(=O)O)cc2C2C=CCC12 (stereo not given) | - | 25 | - | - | - | - | -
Cc1cccc(NC(=S)N/N=C/c2c[nH]c3ccccc23)c1 | - | 22 | - | - | - | 39 | -
CCCSc1nnc(NC(=O)c2ccco2)s1 | - | - | - | - | - | - | .
CCOC(=O)c1ccc(N2CCN(c3ccc(F)cc3)CC2)c(NC(=O)Nc2cccc(OC)c2)c1 | - | 36 | - | - | - | - | -
O=C(COC(=O)c1ccccc1C(=O)OCC(=O)NCCc1c[nH]c2ccccc12)NCCc1c[nH]c2ccccc12 | - | 19 | - | - | - | - | -
CC1CC(C)CN(C(=O)C(NS(=O)(=O)c2ccc(Br)s2)c2ccccc2)C1 (stereo not given) | - | - | - | - | - | - | .

Compound activity (PubChem BioAssay)
